Measured values taken from PubChem BioAssay AID449 (The Scripps Research Institute Molecular Screening Center, 2006).
The campaign covered roughly 56,000 compounds. About 320 (0.57%) were called active.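 How the source made its calls: active means activation above a cutoff set at the mean activation of all tested compounds plus 3 SD (cut at about 54% in these data); inactive means the rest, inconclusive results apart.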 The list comes from a sample in which actives are over-represented; it also holds similar structures and randomly drawn compounds.

Target: Sphingosine 1-phosphate receptor 1 (Homo sapiens) (UniProt P21453)
Assay: activation or potentiation of human S1P1 signaling – cell-based, primary and confirmation screens, CRE-bla reporter, primary screen (AID 449);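 further: forskolin at 4 µM as EC80 and the EC20 agonist is SEW2871; 100% = SEW2871 at its EC100 plus forskolin at EC80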
Conditions: S1P1 CRE-bla cells, forskolin, beta-lactamase FRET, potentiator mode, at 9.5 µM, stronger effect = higher value, 100% = saturating reference agonist, 0% = basal, S1P1 agonist co-added at EC20, 2 nM
[1] = measured here: confirmation screen, triplicate average

Sequence of Sphingosine 1-phosphate receptor 1 (Homo sapiens) (P21453 whole entry, looked up): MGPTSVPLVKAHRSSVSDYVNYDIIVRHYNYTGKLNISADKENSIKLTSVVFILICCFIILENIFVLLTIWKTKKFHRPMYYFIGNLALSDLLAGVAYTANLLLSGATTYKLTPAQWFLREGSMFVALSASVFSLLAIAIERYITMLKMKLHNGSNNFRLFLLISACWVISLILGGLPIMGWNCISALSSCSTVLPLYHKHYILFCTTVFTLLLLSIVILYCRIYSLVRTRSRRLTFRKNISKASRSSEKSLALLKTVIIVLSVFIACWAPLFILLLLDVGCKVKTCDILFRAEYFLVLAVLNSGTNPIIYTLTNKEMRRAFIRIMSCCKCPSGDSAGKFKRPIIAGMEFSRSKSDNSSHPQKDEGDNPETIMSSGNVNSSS

For `NC(=O)c1ccsc1NC(=O)c1ccco1`, the activation was 1% (inactive).
`CC12CCC(C(=O)N(CCC#N)CCC#N)(CC1=O)C2(C)C` (stereo not given) was tested, and the activation was -0.9% (inactive).
With `CCN(CC)P(=O)(C(NC(=O)OC)C(F)(F)C(F)(F)C(F)(F)C(F)F)N(CC)CC` (stereo not given) the activation was 2.6% (inactive).
`O=c1c2[nH]c3ccc(Cl)cc3c2ncn1Cc1ccccn1` was tested, and the activation was -22.3% (inactive).
For `O=C(c1cccs1)N1CCN(Cc2ccc3c(c2)OCO3)CC1`, the activation was 1.7% (inactive).
`COc1ncnc2sc3c(c12)CCCC3` was tested, and the activation was -21.1% (inactive).
`Cc1csc(NC(=O)C2CCCN2C(=O)OCC(C)C)n1` (stereo not given) was tested, and the activation was 6.7% (inactive).
With `CCn1c(=O)cc(O)c2ccccc21` the activation was -26.6% (inactive).
For `CCCn1c(O)c(CN2CCCC(C)C2)c(C)c(C#N)c1=O` (stereo not given), the activation was 1% (inactive).
`FC(F)(F)c1cc(-c2ccco2)nc(N2CCOCC2)n1` was tested, and the activation was -22.2% (inactive).
For `Cn1c(=O)[nH]c(=O)c2c1nc(CN1CCN(c3ccccc3F)CC1)n2CCc1ccccc1`, the activation was -6.4% (inactive).
For `c1ccc(-n2ncc3c2ncn2c(CSc4nc5ccccc5s4)nnc32)cc1`, the activation was -7.8% (inactive).
For `CC1(C)CC(=O)C2=C(C1)NCN(CCCN1CCOCC1)C2`, the activation was -12.5% (inactive).
In the case of `CCOC(=O)C1Cn2c(nc3c(c2=O)C(C)(CC)Cc2ccccc2-3)S1` (stereo not given), the activation is reported as -35.4% (inactive).
With `CCc1ccc(N(CC)c2ncnc3nc[nH]c23)cc1` the activation was 56.5% (active) and the activation [1] was 57.4%.
In the case of `CN(C)/C=C/c1c(C#N)c(=O)ncn1Cc1ccccc1`, the activation is reported as -5.6% (inactive).
In the case of `O=C1c2ccccc2C(O)N1Cc1ccccc1Cl` (stereo not given), the activation is reported as 15.2% (inactive).
In the case of `Cc1c2cn[nH]c(=O)c2c(C)n1Cc1ccc(F)cc1`, the activation is reported as -6.4% (inactive).
`COCCCn1c2nc3ccccc3nc2c2c(=O)n(Cc3ccc(Cl)cc3)c(C)nc21` was tested, and the activation was 6% (inactive).
With `O=C(c1cccs1)N1CCCC(c2nc(-c3ccc(F)cc3)no2)C1` (stereo not given) the activation was 22.8% (inactive).
With `COc1ccc(C(=O)Nc2cccnc2)cc1C(=O)Nc1cccnc1` the activation was 5.6% (inactive).
For `CCOC(=O)N1CCN(C(=O)C2CCN(c3ncnc4c3sc3cccc(F)c34)CC2)CC1`, the activation was 96.6% (active) and the activation [1] was 78.6%.
`C=C(Br)CN1CCN(CC(=C)Br)CC1` was tested, and the activation was -15.8% (inactive).
